# Experimental data as given in PubChem BioAssay (EPA / NIEHS).
# “And” between values parts separate entries of the source, which are not always exact repeats. Equal entries are not always repeated. Results filed as inconclusive are left out. Where a structure was tested more than once in an assay, its records may differ in their call. The source made the active and inactive calls. Rule for the calls, unless noted: active = hit-call score of the fitted dose curve at least 0.9, where 1 is the maximum; inconclusive = response in the unintended direction; inactive = score below 0.9.
# What was measured:
# [1] = test system: Thyroperoxidase (TPO), gene 54314; assay: CCTE_Simmons_AUR_rTPO: CCTE's Amplex UltraRed Assay for Thyroperoxidase (TPO) Inhibition, Simmons Lab (AID 2283662);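 for AC50: potency for loss of signal meaning inhibition of peroxidase activity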
# How it was run: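 Cell-free peroxidase activity assay using rat thyroid gland microsomes with excess H2O2 (300 uM) and 25 uM Amplex UltraRed. Compounds tested from 5 nM to 87.5 uM; fluorescence measured after 30 min at 37C, analysed relative to DMSO baseline.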
# [2] = CCTE_Simmons_CellTiterGLO_HEK293T: Viability Assessment in CCTE's Assays for Thyroperoxidase (TPO) Inhibition, Simmons Lab (AID 2283665);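 for AC50: cells exposed to compound for 24 h before readout; actives reduce ATP signal below DMSO vehicle meaning cytotoxicity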
# How it was run: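 HEK293T, 10 000 cells/well, DMEM + 1% FBS; 8-pt titration 5 nM–87.5 uM [final], 0.5% DMSO; 24 hr, 37C, 5% CO2; CellTiter-Glo luminescence; n=3 biological replicates.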
# [3] = Tanguay_ZF_120hpf_NC_legacy: (Legacy) Oregon State University Tanguay Lab 120 Hour Post-fertilization zebrafish Assay for Notochord and Tail Malformation (AID 2283656)
# How it was run: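 Dechorionated Tropical 5D wild-type zebrafish embryos, one per well from 6 hpf, statically exposed to 120 hpf at 28C in 0.64% DMSO final. Notochord distortion scored present/absent by brightfield; dead embryos excluded.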
# [4] = Tanguay_ZF_120hpf_TR_legacy: (Legacy) Oregon State University Tanguay Lab 120 Hour Post-fertilization zebrafish Assay for Touch Response (AID 2283667)
# How it was run: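 Tropical 5D wild-type zebrafish embryos were exposed statically in sealed, foil-covered plates at 28C until 120 hpf, with 0.64% (vol/vol) final DMSO. Touch response was scored as present or absent; embryos that died were not scored.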
# [5] = CCTE_Padilla_ZF_144hpf_TERATOSCORE: (Legacy) CCTE's 144 Hour Post-fertilization zebrafish Assay Teratoscore, Padilla Lab (AID 2283679; active = hit-call score of the fitted dose curve at least 0.9, where 1 is the maximum; inactive = score below 0.9;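 note: zebrafish embryos with chorions exposed by immersion from 6-8 hpf to 5 dpf with daily renewal; teratogenicity score from eye scoring of death hatching and malformations at 144 hpf; higher score means more developmental defects relative to DMSO baseline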)
# How it was run: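 Larvae scored by eye at 144 hpf for death, hatching and malformations after a day in clean Hanks'. Before that, daily-renewed exposure at 80 uM (0.4% DMSO, 26C) from roughly 6-8 hpf through 5 dpf, 4 embryos per chemical.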
# [6] = Tanguay_ZF_120hpf_ActivityScore_legacy: (Legacy) Oregon State University Tanguay Lab 120 Hour Post-fertilization zebrafish Assay Score for Activity (AID 2283742);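 for AC50: static exposure from 6 hpf until 120 hpf at 28 °C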
# How it was run: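 Tropical 5D wild-type zebrafish embryos, dechorionated with pronase at 4 hpf, were exposed singly from 6 hpf to 120 hpf statically at 28C in 0.64% DMSO. Malformations and mortality were scored as binary by brightfield, with the activity score combining 18 morphology components.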
# [7] = STM_H9_OrnithineISnorm_perc: Stemina devTOX quickPredict H9 human embryonic stem cell (hESC)-based Assay for Ornithine (ORN) Metabolite Biomarker, Normalized (AID 2283712; active = hit-call score of the fitted dose curve at least 0.9, where 1 is the maximum; inactive = score below 0.9;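 note: ornithine released into spent medium during last day measured by mass spectrometry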)
# How it was run: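 H9 human embryonic stem cells kept pluripotent receive test chemical over 72 h, refreshed daily by media exchange. Media from the closing 24 h is deproteinized and analysed by UPLC-HRMS on an amide column; ornithine signal is scaled to labelled standard and vehicle.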
# [8] = STM_H9_CystineISnorm_perc: Stemina devTOX quickPredict H9 human embryonic stem cell (hESC)-based Assay for Cystine (CYSS) Metabolite Biomarker, Normalized (AID 2283713; active = hit-call score of the fitted dose curve at least 0.9, where 1 is the maximum; inactive = score below 0.9)
# How it was run: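 H9 hESC, pluripotent; compound 72h, re-dosed q24h with medium change. Last-24h medium → 40% acetonitrile deproteinization → UPLC-HRMS. CYSS area / C13-CYSS standard, then % of 0.1% DMSO median.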
# [9] = STM_H9_OrnCyssISnorm_ratio: Stemina devTOX quickPredict H9 human embryonic stem cell (hESC)-based Assay for Ornithine (ORN):Cystine (CYSS) Ratio (AID 2283714)
# How it was run: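 Undifferentiated H9 hESCs were exposed to compound for 72h with media and chemical replaced every 24h. Final 24-h conditioned media were deproteinized and analysed by UPLC-HRMS. ORN and CYSS peak areas were normalized to C13 internal standards and the ratio taken versus 0.1% DMSO.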
# [10] = ArunA_CellTiter_hNC: Viability Assessment in the ArunA Biomedical's Oris Neural Crest (hNC) Cell Migration Assay (AID 2283752)
# How it was run: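 Cell titer was measured with the CellTiter Aqueous One reagent after 72 h of chemical dosing. Cells were H9-derived embryonic neural crest stem cells seeded on Matrigel, 60,000 per well, and given 16 h at 37C beforehand.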
# [11] = ArunA_CellTiter_hNP: Viability Assessment in the ArunA Biomedical's Oris Neural Crest (hNC) Cell Migration Assay (AID 2283753)
# How it was run: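 H9-derived hNP1 neuroprogenitors, 60,000/well on Matrigel, cultured 16 h, then 72 h chemical exposure in test medium. Cell titer via CellTiter Aqueous One; positive-direction fit vs DMSO.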
# [12] = ArunA_Migration_hNP: ArunA Biomedical's Oris Neuroprogenitor (hNP) Cell Migration Assay (AID 2283754)
# How it was run: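 Human H9-derived hNP1 neuroprogenitors on Matrigel with LIF/bFGF, plated around seeding stoppers for 16 h at 37C; stoppers removed at start of 72 h chemical exposure. Calcein-AM staining, fluorescence 494/517 nm in detection zone; loss-of-signal vs DMSO; cytochalasin D control.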
# [13] = ArunA_Migration_hNC: ArunA Biomedical's Oris Neural Crest (hNC) Cell Migration Assay (AID 2283755)
# How it was run: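 Human H9-derived neural crest stem cells, 60,000/well on Matrigel, 16 h at 37C, then 72 h chemical exposure after seeding-stopper removal. Migration into detection zone read as calcein-AM fluorescence (ex494/em517), relative to DMSO.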
# [14] = ArunA_NOG_NucleusCount: ArunA Biomedical's Neurite Outgrowth (NOG) Assay for Nucleus Count (AID 2283756)
# How it was run: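 Human H9-derived differentiated neurons were exposed for 48 h right after seeding. Hoechst-stained nuclei gated by size and intensity were counted by automated high-content imaging as viable neurons. Loss of signal vs DMSO.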
# [15] = CEETOX_H295R_MTT_cell_viability: Viability Assessment in the CeeTox HT-H295R MTT Assay (AID 2283718; active = hit-call score of the fitted dose curve at least 0.9, where 1 is the maximum; inactive = score below 0.9)
# How it was run: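 H295R cells prestimulated 48 h with 10 uM forskolin, then exposed 48 h to test chemical (0.1% DMSO final). Viability by MTT (0.5 mg/ml, 4 h, 37 C), absorbance 570/650 nm; percent change versus DMSO, bidirectional fit.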
# [16] = ArunA_NOG_NeuriteLength: ArunA Biomedical's Neurite Outgrowth (NOG) Assay for Neurite Length (AID 2283757)
# How it was run: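 Differentiated human H9-derived neurons were exposed for 48 h from seeding, then stained with Hoechst and βIII-tubulin. Automated high-content imaging gave total neurite length per valid neuron, counting processes >10 um. Loss of signal was scored versus DMSO.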
# [17] = ArunA_NOG_NeuritesPerNeuron: ArunA Biomedical's Neurite Outgrowth (NOG) Assay for Neurites Per Neuron (AID 2283758)
# How it was run: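 Differentiated human H9-derived neurons exposed to chemicals for 48 h from seeding, then stained with Hoechst and βIII-tubulin/DyLight 488. Automated imaging counted neurites (processes >10 um) per valid neuron; loss of signal versus DMSO scored.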
structure (smiles),measurement,setting,value
Cc1cc(Cc2cc(C)cc(C(C)(C)C)c2O)c(O)c(C(C)(C)C)c1,AC50,[1],1.04 µM (active)
same,AC50,[2],6.57 µM (active)
CCc1cccc(CC)c1N(COC)C(=O)CS(=O)(=O)O,outcome,[1],inactive
same,outcome,[2],inactive
N=C(N)c1ccc(OCCCCCOc2ccc(C(=N)N)cc2)cc1,outcome,[3],inactive
same,outcome,[4],inactive
same,AC50,[5],41.4 µM (active)
same,outcome,[6],inactive
CCCCC(CC)C(=O)O (stereo unspecified),outcome,[3],inactive
same,outcome,[4],inactive
same,AC50,[7],0.134 µM (active)
same,outcome,[8],inactive
same,outcome,[9],inactive
same,outcome,[6],inactive
CS(=O)(=O)c1ccc([C@@H](CC2CCCC2)C(=O)Nc2cnccn2)cc1Cl,outcome,[3],inactive
same,outcome,[4],inactive
same,AC50,[5],58.6 µM (active)
same,outcome,[6],inactive
O=C1OC2(c3ccccc31)c1cc(I)c(O)c(I)c1Oc1c2cc(I)c(O)c1I,AC50,[1],16 µM (active)
same,AC50,[2],5.7 µM (active)
CCC(C)c1ccccc1O (stereo unspecified),outcome,[3],inactive
same,outcome,[4],inactive
same,outcome,[6],inactive
OCC(CO)(CBr)CBr,outcome,[3],inactive
same,outcome,[4],inactive
same,outcome,[7],inactive
same,outcome,[8],inactive
same,outcome,[9],inactive
same,outcome,[6],inactive
same,outcome,[10],inactive
same,outcome,[11],inactive
same,outcome,[12],inactive
same,outcome,[13],inactive
same,outcome,[14],inactive
O=C(CCCN1CCC(O)(c2ccc(Cl)cc2)CC1)c1ccc(F)cc1,outcome,[3],inactive
same,outcome,[4],inactive
same,AC50,[5],0.664 µM (active)
same,outcome,[7],inactive
same,outcome,[8],inactive
same,outcome,[9],inactive
same,outcome,[15],inactive
same,AC50,[6],4.09 µM (active)
same,outcome,[10],inactive
same,AC50,[11],12.4 µM (active)
same,AC50,[12],50 µM (active) and 61.7 nM (active)
same,AC50,[13],5.34 µM (active)
same,outcome,[13],inactive
same,AC50,[14],78.9 µM (active)
same,AC50,[16],78.1 µM (active)
same,AC50,[17],77.9 µM (active)
Cc1cc(C(C)(C)C)c(O)c(C(C)(C)C)c1,AC50,[1],2.84 µM (active)
same,AC50,[2],24.5 µM (active)
CN(C)CCOC(c1ccccc1)c1ccccc1,outcome,[3],inactive
same,AC50,[4],32.7 µM (active)
same,AC50,[9],1.55 µM (active)
same,AC50,[6],202 µM (active)
